The results in this text go back to PubChem BioAssay (NCI).

The panel holds about 83,000 compounds, 20% with a hit somewhere; the sample as a whole holds those more often.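 Each cell line was grown in a 96-well plate and treated with one concentration of compound for 48 hours. Values below 10 were considered active.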 Unmarked numbers belong to inactive results. Active and inactive are the calls of the source.

This assay has as its system IGROV1 ovarian. As to the kind of experiment: NCI-60 one-dose screen, 48 h (100 = growth as untreated, 0 = no growth, -100 = all killed). The conditions noted are these: 10 µM unless noted. On the procedure: Growth inhibition of the IGROV1 human tumor cell line is measured as a screen for anti-cancer activity. Cells are grown in 96 well plates and exposed to the test compound for 48 hours. Compounds are tested at a single concentration, which is 10^-5 M for most compounds. The reported endpoint is percent growth (GI% or GIPRCNT), where numbers from 0 - 100% represent growth inhibition, and numbers from -100% - 0 represent cell death. For example, a value of 40 represents 60% growth inhibition. A value of 0 means no net growth occurred over the course of the experiment. A value of -40 indicates 40% of cells at the beginning of the experiment died by the end of the experiment. A value of -100 means all cells are dead at the end of the experiment.
NCI-60 Human Tumor Cell Lines Screen was performed using the standard one-dose NCI protocol, which is described in more detail at https://dtp.cancer.gov/discovery_development/nci-60/default.htm.
Compounds with GIPRCNT values below 10 were considered active. Activity score was based on GIPRCNT using the following formula: […]
Score is 0 for GIPRCNT values of 100 or above, 50 for GIPRCNT values of 0, and 100 for GIPRCNT values of -100.
As for `COC(=O)Nc1nc2ccc(C(=O)c3cccc(I)c3)cc2[nH]1`, the growth was 14.9%.
Take `O=S(=O)(NCCNc1nccc(-c2c(-c3cccc(F)c3)nc3occn23)n1)c1cccc2ccccc12`: the growth is 35.4%.
Next, `C[C@H]1[C@H](C)CC[C@]2(CO)CC[C@]3(C)C(=CC[C@@H]4[C@@]5(C)Cc6c([nH]c7ccccc67)C(C)(C)[C@@H]5CC[C@]43C)[C@H]12`: 88.8%; `Cc1[nH]n(-c2cccc(Cl)c2)c(=O)c1/C=C1\C=Nc2ccc(Br)cc21`: 19.3%; `O=C(CN1CCOCC1)Nc1ccc2ncnc(Nc3ccc(Oc4cccc(C(F)(F)F)c4)c(Cl)c3)c2c1`: 9.01% (active).
Next, `COc1cc(/C=C/C(=O)c2c(C)oc3nc[nH]c(=O)c23)ccc1O`: 100%; `COc1ccc(-c2nc(N=Nc3c(O)[nH]c4ccccc34)nc(N3CCOCC3)c2C#N)cc1`: 87.8%; `O=C(Nc1ccc2ncnc(Nc3ccc(Oc4cccc(F)c4)c(Cl)c3)c2c1)c1ccc(CN2CCOCC2)cc1`: 0.971% (active).
Next, `COc1ccc(C2CC(c3cccc(Nc4ccncc4)c3)=NN2c2cc(Cl)cc(Cl)c2)cc1` (stereo not given): 17.3%; `COc1ccccc1/C=N/NC1=NC2C(N1)N(C)C(=O)N2C` (stereo not given): 96.4%.
Turning to `CC(O)/C=C/C=C/C(O)CC/C=C/C(=O)NCC(C)(C)O` (stereo not given), the growth was 117%.
The value for `O=C(NCCc1ccccn1)OCc1nc2nc(Cl)nc(N3CCOCC3)c2[nH]1` was 23.9%.
Consider `CC(=O)[C@@H]1CC[C@]2(C(N)=O)CC[C@]3(C)[C@H](CC[C@@H]4[C@@]5(C)CCC(=O)C(C)(C)[C@@H]5CC[C@]43C)[C@@H]12`, for which the growth was 107%.
Consider `COc1ccccc1Nc1cc(O)c2c(=O)cc(-c3ccccc3)oc2c1`, for which the growth was 51.4%.
`COc1cc(C2CC(c3cccc(Nc4ccncc4)c3)=NN2c2cc(Cl)cc(Cl)c2)cc(OC)c1OC` (stereo not given): the growth is -2.86% (active).
Next, `Cc1ccccc1-c1cc(Cc2ccc(F)cc2)c(=O)[nH]n1`: 97.4%.
Next, `CS(=O)(=O)OCCN(CCOS(C)(=O)=O)c1ccc(/C=N/Nc2ccc([N+](=O)[O-])cc2[N+](=O)[O-])cc1`: 72%; `COc1ccc(OC)c(/C=C/[C@H]2O[C@@H](C)[C@H](O)[C@@H]2O)c1`: 105%.
Next, `COc1ccc(NC(=O)c2sc3nc(C)c(C(O)c4ccc(OC)cc4)cc3c2N)cc1` (stereo not given): 29.1%; `COc1cc(C(=O)/C=C/c2c(C)n([O-])c3ccc(Cl)cc3[n+]2=O)cc(OC)c1OC`: -30.3% (active); `COc1cc(OC)c(/C=C/C(=O)c2ccc(Nc3ncnc4ccccc34)cc2)c(OC)c1`: 19.3%.
Consider `O=S(=O)(NCCCNc1nccc(-c2c(-c3cccc(O)c3)nc3occn23)n1)c1ccc(Br)cc1`, for which the growth was 79.2%.
Regarding `COc1ccc(CNCCN2C(=O)c3ccc4c5c(ccc(c35)C2=O)C(=O)N(CCNCc2ccc(OC)cc2)C4=O)cc1`, the growth is -58.4% (active).
For the compound `O=C(Nc1ccc2cc3ccc(NC(=O)N4CCCCCC4)cc3nc2c1)N1CCCCCC1`, the growth was -48.5% (active).
For `CCOC(=O)c1c(SC)nn(-c2cc(=O)[nH]c3ccc(Br)cc23)c1N`, the growth was 102%.
The value for `Clc1ccc(N2N=C(c3cccc(Nc4ccncc4)c3)CC2c2ccc3c(c2)OCO3)cc1` (stereo not given) was 20.7%; that for `CCN(CC)CCCC(C)Nc1cc(-c2cccc(OC(F)(F)F)c2)nc2ccc(N3CCCC3)cc12` (stereo not given) was 29.9%.
Next, `c1ccc(Cn2nc3c(c2-c2ccccc2)-c2oncc2CC3)cc1`: 110%.
Next, `CC(C)(C)OC(=O)N1C/C(=C\c2ccoc2)C(=O)/C(=C/c2ccoc2)C1`: 95.6%; `O=C(Nc1nc2ccc(S(=O)(=O)Nc3ccc(C4(C(F)(F)F)CC4)cc3)cc2[nH]1)c1cnccn1`: 40.3%; `COc1cc(NCC(O)CN(CC(C)C)C2CCCC2)c2ncccc2c1` (stereo not given): 88.8%.
For `COc1cccc(NC(=O)c2cccc(-c3cc(=O)c4c(OC)c(OC)c(OC)cc4o3)c2)c1`, the growth was 53.3%.
Consider `O=C(O)c1cn(C2CC2)c2cc(N3CCN(C(=O)C[n+]4cccc5ccccc54)CC3)c(F)cc2c1=O`, for which the growth is 92.7%.
On to `CCN(CC)CCCC(C)Nc1c2c(nc3ccc(OC)cc13)CCCC2` (stereo not given), for which the growth was 98.1%.
For `COc1cccc2cc(-c3cc4ccccc4[nH]3)/c(=N/C(=S)Nc3ccc(C)cc3)oc12`, the growth was 58.2%.
Next, `CCNC(=S)NNC(=O)c1cc2ccc1CCc1ccc(cc1)CC2`: 103%.
The value for `CC1(C)[C@H](O)CC[C@]2(C)[C@@H]1CC[C@@]13C[C@@H](CC[C@H]12)[C@@](O)(CO)C3` was 113%.
`COc1ccc(-c2nc(N/N=C/c3cccc(O)c3)nc(N3CCOCC3)c2C#N)cc1`: the growth was 71.2%.
The value for `CCn1ccnc1C(=O)/C=C/c1ccc(CC(=O)Nc2ccc(F)cc2)cc1` was 32.3%.
Regarding `CN(C)c1ccc(-c2c(C#N)c(N)n3nc(N)c(C#N)c3c2C#N)cc1`, the growth is 55.7%.
